# Compound activity deposited in PubChem by several laboratories.
# EBV gp42 block: EBV gp42 inhibition. 220,000 compounds, 0.42% hits. inhibition, % (tested at 21.74 µM). Fluorescence polarization binding assay, mP read-out. AID 1085. Q1HVG2; in the data active means inhibition above about 50%
# MEX-5 binding: C. elegans MEX-5 TCR-2 RNA binding activity; Q9XUB2; MEX-5/FITC-TCR2 RNA binding, fluorescence polarization; active compounds read low; activity score (negative = inhibition of binding), % at 10 µM; 300,000 compounds, 0.38% hits; AID 1832;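 active means inhibition past about -25% in most replicates, and total fluorescence under double the plate's negative control median, limit read from the data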;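 further: 0% = DMSO and -100% = 5 µM competing unlabeled TCR2 RNA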
# Target sequence (Q9XUB2 whole entry, looked up): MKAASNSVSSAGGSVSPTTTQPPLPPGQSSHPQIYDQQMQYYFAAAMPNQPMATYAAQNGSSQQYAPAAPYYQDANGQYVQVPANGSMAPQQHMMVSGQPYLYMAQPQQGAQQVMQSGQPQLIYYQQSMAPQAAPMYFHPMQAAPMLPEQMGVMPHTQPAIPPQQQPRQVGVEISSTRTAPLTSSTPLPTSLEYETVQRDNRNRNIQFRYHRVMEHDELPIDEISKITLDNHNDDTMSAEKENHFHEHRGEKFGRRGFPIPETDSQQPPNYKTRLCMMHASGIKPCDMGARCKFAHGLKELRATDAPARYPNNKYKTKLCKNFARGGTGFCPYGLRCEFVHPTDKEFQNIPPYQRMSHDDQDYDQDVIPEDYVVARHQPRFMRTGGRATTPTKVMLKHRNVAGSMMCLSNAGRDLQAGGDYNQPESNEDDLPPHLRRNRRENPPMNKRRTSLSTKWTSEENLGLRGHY
# MCL1-BIM inh: MCL1-BIM-BH3 interaction inhibition (human); GST-MCL1 / FITC-Bim-BH3 fluorescence polarization; inhibition, % at 10.9 µM; 320,000 compounds, 0.68% hits;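 active means inhibition above the mean inhibition of all tested compounds plus 3 SD, set per campaign, cut at about 40% in these data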;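 further: 0% = DMSO wells and 100% = unlabeled Bim-BH3 peptide control; higher means more loss of mP so more displacement of Bim peptide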
# Bcl-xL primary: blocks human Bcl-xL binding to Bim BH3 peptide. Q07817. GST-Bcl-xL / FITC-Bim BH3 peptide fluorescence polarization. inhibition, % at 10.9 µM. 320,000 compounds, 0.7% hits. AID 2129;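 active means inhibition above the mean of all tested compounds plus 3 SD, cutoff set per campaign, cut at about 30% in these data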;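 further: 0% = DMSO wells and 100% = unlabeled Bim-BH3 peptide competitor; inhibitors lower millipolarization by displacing the labeled peptide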
# eLon inh: E. coli protease La inhibition. AID 602123. P0A9M0. 360,000 compounds, 0.42% hits. inhibition, % at 7.94 µM. purified E. coli Lon protease, fluorescence polarization; in the data active means inhibition above about 13%, passing the limit was not always enough;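 further: 0% = enzyme with probe and DMSO and 100% = no enzyme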
# GLD-1 TGE inh: GLD-1-TGE RNA interaction inhibition (C. elegans). 320,000 compounds, 0.44% hits. AID 2280. purified GLD-1 + fluorescein TGE RNA, fluorescence polarization. Q17339. inhibition, % at 5.96 µM;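 active means percent inhibition above a per-plate cutoff, the plate mean of test compounds plus 3 SD, cut at about 30% in these data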;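 further: 0% = DMSO wells with GLD-1 and probe and 100% = wells lacking GLD-1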
# * hit, by the source's call; i = inactive; u = inconclusive; x = no result given; + = active, no number. This is a sample that favours compounds with a hit; in the whole collection about 1.5% have one here.
SMILES,EBV gp42 block,MEX-5 binding,MCL1-BIM inh,Bcl-xL primary,eLon inh,GLD-1 TGE inh
Cc1nc(C(=O)NCCO)cc2c1[nH]c1ccccc12,x,0,x,x,-1,x
CC(C)CC(=O)NC(=S)Nc1ccc(N2CCOCC2)cc1,-10,3,12,27,-7,4
COc1ccc(Nc2cc(=O)n(C3CCCCC3)c(=O)[nH]2)c(OC)c1,-5,-1,-3,1,3,10
O=C1C2C3C=CC(C3)C2C(=O)N1c1ccccc1 (stereo not given),2,1,0,3,2,-2
Cc1ccc(C(=O)N/C(=C/c2cccs2)C(=O)NCCc2c[nH]c3ccccc23)cc1,1,2,-3,2,-9,-3
CCN(CCCCN1C(=O)c2ccccc2C1=O)c1ccc2c(c1)C(=O)N(C)C2=O,23,-15,49*,38*,-1,6
CC(=O)NCc1ccc(S(=O)(=O)N/N=C/c2ccc(N(C)C)cc2)cc1,-7,-2,1,6,-1,0
O=C(/C=C/c1cccs1)N1CCC2(CC1)Oc1ccc(F)cc1C(=O)C21CC(c2ccc(Cl)cc2)=NO1 (stereo not given),-17,1,-4,31*,12,-4
C#CCN1C(=O)S/C(=C/C=C/c2ccc(N(C)C)cc2)C1=O,-38,x,44*,55*,-363,-36
CC1=CN2C(=N)/C(=C/c3ccco3)C(=O)N=C2S1,-18,-1,-9,-7,-15,-6
COc1ccc(NC2=Nc3ccccc3N3C2=Nc2c(c(C)nn2-c2ccc(C)cc2)C3c2cccnc2)cc1 (stereo not given),35,x,2,0,-3,0
CCN(CC)S(=O)(=O)c1cc(NC(=O)C2CC(=O)N(Cc3ccccc3)C2)ccc1Cl (stereo not given),x,x,-3,-7,-7,10
O=C(COC(=O)c1cc(-c2ccco2)nc2ccccc12)NCc1ccccc1,-6,-1,19,21,-5,11
CCN(CC)S(=O)(=O)c1ccc(C(=O)OCCN2C(=O)c3cccc4c(N5CCOCC5)ccc(c34)C2=O)cc1,133*,u,14,23,2,13
O=C(O)c1cc(-c2ccc(/C=c3\sc4nc5ccc(Br)cc5n4c3=O)o2)ccc1Cl,x,-29*,-8,-27,x,-52
Cc1ccc(-c2nc(N=Nc3ccc(O)cc3)n[nH]2)cc1,-14,-5,0,3,-21,-5
CC(=O)c1c(O)cc(O)cc1CC(=O)O,43,-29*,32,27,-7,20
Cc1cc(C(=O)Nc2ccc(Cl)cc2)n(-c2ccccc2)n1,x,2,6,3,3,-4
CC(C)N1CCc2c(sc(N)c2C#N)C1,-20,u,43*,47*,-64,-75
Cn1cc(-c2ccccc2C(N)=O)c(=O)c2cc(Cl)ccc21,-11,-2,1,5,-2,2
COc1ccc(-c2nc(N)nc(C)c2Oc2ccccc2Br)c(O)c1,18,x,39,42*,3,17
CCOC(=O)N1CCC2(CC1)C(C#N)=C(N)Oc1c2c(C)nn1-c1cccc(Cl)c1,52*,-16,1,-3,-3,-1
COc1ccc(C(=O)Nc2nnc(CC(=O)N/N=C/c3ccc(O)cc3O)s2)cc1,x,u,4,4,-68,43*
CS(=O)(=O)Oc1ccc2c(c1)O/C(=C\C=C\c1ccccc1)C2=O,-7,-42*,9,9,-10,28
CCCCN(C(=O)CCC(=O)Nc1cc(C)on1)C(C(=O)NC1CCCC1)c1cccc(OC)c1 (stereo not given),x,-2,-2,-2,3,-7
SMILES,EBV gp42 block,MEX-5 binding,MCL1-BIM inh,Bcl-xL primary,eLon inh,GLD-1 TGE inh
COc1ccc2nc3ccccc3nc2c1NC(=O)c1ccc(Br)cc1,11,u,42*,39*,-6,-6
Cc1ncc(CO)c(/C=N/NC(=O)c2ccc(Br)cc2)c1O,-3,0,12,11,x,15
O=C(O)CSc1cc(NS(=O)(=O)c2cccc([N+](=O)[O-])c2)c2ccccc2c1O,-2,-66*,x,x,12,x
CCc1ccc(/C=C2/SC(=S)N(CCC(=O)Nc3ccc(C(=O)O)cc3)C2=O)cc1,x,-8,-2,189*,-3,-4
CCOc1ccc(C(=O)OCC(=O)NCCCc2ccccc2)cc1,x,0,-1,116*,8,6
Cn1c(N)c(C(=O)CSc2nnc(C3CC3)n2-c2ccccc2)c(=O)[nH]c1=O,x,x,x,x,5,-2
CCOCCCNc1nc2nc3ccc(C)cn3c(=O)c2cc1C(=O)NCC1CCCO1 (stereo not given),-11,-34*,2,8,-2,-1
Cc1[nH][nH]c(=O)c1C(c1cc([N+](=O)[O-])ccc1O)c1c(C)[nH][nH]c1=O,-11,-27*,-1,11,-3,-1
CN1c2ccccc2N(C)C1(C)c1cccc2ccccc12,-77,-4,27,43*,-5,27
CC[n+]1c(/C=C/c2ccc(N(C)C)cc2)ccc2ccccc21,-56,-27*,-13,-7,-34,-3
COc1ccccc1CN(C(=O)CCl)C(C(=O)NC1CCCCC1)c1ccncc1 (stereo not given),4,x,29,30*,25*,25
O=C(COc1ccc(Cl)cc1)Nc1ccc(CN2CCOCC2)cc1,x,x,5,3,7,4
O=C(COC(=O)/C=C/c1ccc([N+](=O)[O-])cc1)NC(=O)NC1CCCCC1,x,x,x,x,-8,1
Cc1ccc(S(=O)(=O)N2CC=C(c3c(C)n(C)c4ccccc34)CC2)cc1,-15,0,28,17,2,14
CCC(c1nnnn1C(C)C)N1CCN(C2CCCC2)CC1 (stereo not given),4,-1,11,3,-3,9
Cn1cc(C2=C(c3ccc(Cl)cc3Cl)C(=O)NC2=O)c2ccccc21,x,u,24,60*,-64,-10
CC(=O)c1c(C)oc2c1C(=O)c1ccccc1C2=O,-5,-1,-4,3,-4,11
CCCN(C(=O)COC(=O)CSc1ccc([N+](=O)[O-])cc1)C1CCS(=O)(=O)C1 (stereo not given),x,x,0,-9,-13,7
NC(=O)c1ccc(N2CCCCC2)c(N2C(=O)CCC2=O)c1,-7,5,2,4,-8,14
Cc1[nH][nH]c(=O)c1C(c1ccccc1[N+](=O)[O-])C(C#N)C#N (stereo not given),2,2,8,12,-6,2
CCOC(=O)C1CCCN(c2nc3ccccc3nc2C(C#N)C(=O)NCc2ccccc2)C1 (stereo not given),54*,-15,16,5,-10,30
O=C(O)CN1C(=O)c2cccc3c(Br)ccc1c23,x,-2,0,8,-5,8
O=C(CN1C(=O)c2ccccc2S1(=O)=O)Nc1ncc(Cl)cc1Cl,x,x,x,x,10,57*
CCOc1cc(/C=C(\C#N)c2nc3ccccc3[nH]2)ccc1OC(C)C(=O)O (stereo not given),x,-30*,1,6,-29,-8
